Reference: PubChem BioAssay AID1159580 (chemical genetic matrix, 2015)
The whole screen tested about 5,500 compounds, of which about 2,000 (36%) were called active. Another 18% or so got no clear call; they are omitted. No stated cut-off is given here; in the data, active means normalized growth mostly below about 0.91 (no sharp cut-off); inconclusive means no clear call, values can overlap the other calls; inactive means mostly above about 0.92. The list shows a part of the results.

Assay: chemical genetic growth profiling, strain panel (AID 1159580);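 further: tested at 20 µM; growth read once vehicle control cultures reached saturation at 30 °C; 1 = growth at the plate median or of vehicle wells; lower values mean less growth of the strain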
Conditions: S. cerevisiae deletion strains, growth OD
[1] = locus YAL021C, strain ccr4, active compounds read low
[2] = locus YAL026C, strain drs2, active compounds read low
[3] = locus YAL030W, strain snc1, active compounds read low
[4] = locus YBL061C, strain skt5, active compounds read low
[5] = locus YBR009C, strain hhf1, active compounds read low
[6] = locus YBR023C, strain chs3, active compounds read low
[7] = locus YBR171W, strain sec66, active compounds read low
[8] = locus YBR231C, strain swc5, active compounds read low
[9] = locus YBR279W, strain paf1, active compounds read low
[10] = locus YCL011C, strain gbp2, active compounds read low
[11] = locus YCL016C, strain dcc1, active compounds read low
[12] = locus YCL069W, strain vba3, active compounds read low
[13] = locus YCR088W, strain abp1, active compounds read low
[14] = locus YDL005C, strain med2, active compounds read low
[15] = locus YDL040C, strain nat1, active compounds read low
[16] = locus YDR001C, strain nth1, active compounds read low
[17] = locus YDR069C, strain doa4, active compounds read low
[18] = locus YDR137W, strain rgp1, active compounds read low
[19] = locus YDR159W, strain sac3, active compounds read low
[20] = locus YDR297W, strain sur2, active compounds read low
[21] = locus YDR334W, strain swr1, active compounds read low
[22] = locus YDR335W, strain msn5, active compounds read low
[23] = locus YDR392W, strain spt3, active compounds read low
[24] = locus YEL003W, strain gim4, active compounds read low
[25] = locus YEL037C, strain rad23, active compounds read low
[26] = locus YEL061C, strain CIN8 (second series), active compounds read low
[27] = locus YER015W, strain faa2, active compounds read low
[28] = locus YER016W, strain bim1, active compounds read low
[29] = locus YER111C, strain swi4, active compounds read low
[30] = locus YER155C, strain BEM2 (second series), active compounds read low
[31] = locus YFR010W, strain ubp6, active compounds read low
[32] = locus YGL167C, strain pmr1, active compounds read low
[33] = locus YGL173C, strain kem1, active compounds read low
[34] = locus YGL227W, strain vid30, active compounds read low
[35] = locus YGL240W, strain doc1, active compounds read low
[36] = locus YGL253W, strain hxk2, active compounds read low
[37] = locus YHR013C, strain ard1, active compounds read low
[38] = locus YHR027C, strain rpn1, active compounds read low
[39] = locus YHR030C, strain SLT2, active compounds read low
[40] = locus YHR079C, strain IRE1, active compounds read low
[41] = locus YHR142W, strain chs7, active compounds read low
[42] = locus YJL092W, strain hpr5, active compounds read low
[43] = locus YJL095W, strain BCK1 (second series), active compounds read low
[44] = locus YJL095W, strain BCK1, active compounds read low
[45] = locus YJL115W, strain asf1, active compounds read low
[46] = locus YJL129C, strain trk1, active compounds read low
[47] = locus YJL154C, strain vps35, active compounds read low
[48] = locus YJL164C, strain tpk1, active compounds read low
[49] = locus YJL166W, strain qcr8, active compounds read low
[50] = locus YJR066W, strain TOR1, active compounds read low
[51] = locus YKL160W, strain elf1, active compounds read low
[52] = locus YKR026C, strain gcn3, active compounds read low
[53] = locus YKR091W, strain srl3, active compounds read low
[54] = locus YLL001W, strain dnm1, active compounds read low
[55] = locus YLL026W, active compounds read low
[56] = locus YLL041C, strain sdh2, active compounds read low
[57] = locus YLR027C, strain aat2, active compounds read low
[58] = locus YLR113W, strain HOG1, active compounds read low
[59] = locus YLR221C, strain rsa3, active compounds read low
[60] = locus YLR258W, strain gsy2, active compounds read low
[61] = locus YLR262C, strain YPT6 (second series), active compounds read low
[62] = locus YLR320W, strain mms22, active compounds read low
[63] = locus YLR342W, strain FKS1, active compounds read low
[64] = locus YLR357W, strain rsc2, active compounds read low
[65] = locus YLR370C, strain arc18, active compounds read low
[66] = locus YLR384C, strain iki3, active compounds read low
[67] = locus YML120C, strain ndi1, active compounds read low
[68] = locus YMR058W, strain fet3, active compounds read low
[69] = locus YMR125W, strain sto1, active compounds read low
[70] = locus YMR129W, active compounds read low
[71] = locus YMR205C, strain PFK2, active compounds read low
[72] = locus YMR231W, strain pep5, active compounds read low
[73] = locus YNL071W, strain lat1, active compounds read low
[74] = locus YNL183C, strain NPR1, active compounds read low
[75] = locus YNL209W, strain ssb2, active compounds read low
[76] = locus YNL248C, strain rpa49, active compounds read low
[77] = locus YNL322C, strain KRE1 (second series), active compounds read low
[78] = locus YNR049C, strain mso1, active compounds read low
[79] = locus YOR001W, strain rrp6, active compounds read low
[80] = locus YOR070C, strain gyp1, active compounds read low
[81] = locus YOR080W, strain dia2, active compounds read low
[82] = locus YOR083W, strain WHI5, active compounds read low
[83] = locus YOR106W, strain vam3, active compounds read low
[84] = locus YOR231W, strain MKK1, active compounds read low
[85] = locus YOR265W, strain rbl2, active compounds read low
[86] = locus YOR270C, strain vph1, active compounds read low
[87] = locus YOR290C, strain snf2, active compounds read low
[88] = locus YPL051W, strain arl3, active compounds read low
[89] = locus YPL078C, strain atp4, active compounds read low
[90] = locus YPL106C, strain sse1, active compounds read low
[91] = locus YPL240C, strain hsp82, active compounds read low
[92] = locus YPL256C, strain CLN2, active compounds read low
[93] = locus YCL061C, strain MRC1, active compounds read low

Measured: normalized growth

Cc1c(S(=O)(=O)O)oc2c1C(=O)C(=O)c1c-2ccc2c1CCCC2(C)C
inactive: [1] 0.946 | [2] 0.923 | [4] 0.954 | [6] 0.943 | [7] 0.937 | [9] 0.985 | [11] 0.958 | [12] 0.983 | [13] 0.946 | [14] 0.963 | [15] 0.959 | [16] 0.955 | locus YDR195W, strain ref2 0.974 | [20] 0.939 | [21] 0.924 | [22] 0.962 | [24] 0.928 | [25] 0.947 | [26] 0.956 | [27] 0.93 | [28] 0.94 | [29] 0.965 | [31] 0.943 | [32] 0.928 | [33] 0.965 | [34] 0.968 | [36] 0.982 | [37] 0.913 | [38] 0.962 | [39] 0.982 | [40] 0.959 | [41] 0.994 | [42] 0.956 | [44] 0.979 | [45] 0.952 | [47] 0.969 | [48] 0.918 | [50] 0.934 | [52] 0.932 | [53] 0.95 | [54] 0.962 | [56] 0.938 | [58] 0.967 | [60] 0.95 | [63] 0.916 | [64] 0.905 | [65] 0.949 | [66] 0.926 | [69] 1 | [71] 0.912 | [72] 0.933 | [74] 0.932 | [75] 0.955 | [76] 0.962 | [77] 0.916 | [78] 0.976 | [79] 0.935 | [80] 0.949 | [81] 0.93 | [84] 0.98 | [85] 0.937 | [86] 0.956 | [87] 0.95 | [89] 0.931 | [90] 0.857 | [92] 0.968
active: [3] 0.92 | [5] 0.885 | [8] 0.889 | [10] 0.861 | [17] 0.874 | [18] 0.631 | [19] 0.808 | [23] 0.586 | [30] 0.779 | [35] 0.817 | [43] 0.912 | [46] 0.859 | [49] 0.893 | [51] 0.896 | [55] 0.924 | [57] 0.9 | [59] 0.891 | [61] 0.57 | [62] 0.871 | [67] 0.9 | [68] 0.839 | [70] 0.918 | [73] 0.726 | [82] 0.856 | [83] 0.821 | [88] 0.873 | [91] 0.921

Cc1cccc2c3c(ccc12)C1=C(C(=O)C3=O)C(C)CO1 (stereo not given)
active: [39] 0.128 | [40] 0.174 | [44] 0.263 | [50] 0.756 | [58] 0.163 | [74] 0.72 | [84] 0.133 | [92] 0.141

C[C@H]1COC2=C1C(=O)C(=O)c1c2ccc2c1CCCC2(C)C
active: [1] 0.859 | [2] 0.583 | [3] 0.858 | [4] 0.725 | [5] 0.534 | [6] 0.783 | [7] 0.808 | [8] 0.675 | [9] 0.725 | [10] 0.65 | [11] 0.691 | [93] 0.668 | [12] 0.659 | [13] 0.866 | [14] 0.828 | [15] 0.9 | [16] 0.913 | [17] 0.868 | [18] 0.23 | [19] 0.301 | locus YDR195W, strain ref2 0.823 | [20] 0.75 | [21] 0.729 | [22] 0.658 | [23] 0.0851 | [24] 0.77 | [25] 0.883 | [26] 0.527 | [27] 0.845 | [28] 0.666 | [29] 0.478 | [30] 0.334 | [31] 0.871 | [33] 0.801 | [34] 0.546 | [35] 0.649 | [36] 0.545 | [37] 0.604 | [38] 0.872 | [39] 0.139 | [40] 0.25 | [41] 0.379 | [42] 0.871 | [43] 0.408 | [44] 0.31 | [45] 0.886 | [46] 0.22 | [47] 0.913 | [48] 0.69 | [49] 0.349 | [50] 0.701 | [51] 0.462 | [52] 0.853 | [53] 0.893 | [54] 0.819 | [55] 0.843 | [56] 0.901 | [57] 0.662 | [58] 0.208 | [59] 0.662 | [60] 0.723 | [61] 0.2 | [62] 0.613 | [63] 0.626 | [65] 0.806 | [66] 0.904 | [67] 0.371 | [68] 0.619 | [69] 0.476 | [70] 0.824 | [71] 0.531 | [72] 0.714 | [73] 0.18 | [74] 0.666 | [75] 0.817 | [76] 0.735 | [77] 0.801 | [78] 0.903 | [79] 0.608 | [80] 0.752 | [81] 0.912 | [82] 0.712 | [83] 0.581 | [84] 0.213 | [85] 0.895 | [86] 0.543 | [87] 0.775 | [88] 0.549 | [89] 0.453 | [90] 0.537 | [91] 0.761 | [92] 0.19
inactive: [32] 0.936 | [64] 0.934

Cc1coc2c1C(=O)C(=O)c1c-2ccc2c1CCCC2(C)C
active: [2] 0.869 | [5] 0.882 | [8] 0.815 | [11] 0.904 | [93] 0.91 | [18] 0.439 | [19] 0.582 | [23] 0.196 | [24] 0.903 | [26] 0.905 | [30] 0.592 | [35] 0.801 | [36] 0.828 | [37] 0.815 | [39] 0.81 | [41] 0.868 | [44] 0.855 | [46] 0.738 | [51] 0.886 | [54] 0.886 | [57] 0.911 | [58] 0.821 | [59] 0.873 | [61] 0.485 | [62] 0.79 | [63] 0.904 | [67] 0.905 | [71] 0.735 | [73] 0.766 | [74] 0.82 | [80] 0.911 | [83] 0.852 | [88] 0.913 | [89] 0.853
inactive: [1] 0.912 | [3] 0.936 | [4] 0.968 | [6] 0.951 | [7] 0.916 | [9] 0.944 | [10] 0.913 | [12] 0.95 | [13] 0.955 | [14] 0.945 | [15] 0.948 | [16] 0.949 | [17] 0.925 | locus YDR195W, strain ref2 0.989 | [20] 0.951 | [21] 0.923 | [22] 0.929 | [25] 0.947 | [27] 0.951 | [28] 0.926 | [29] 0.953 | [31] 0.902 | [32] 0.946 | [33] 0.97 | [34] 0.962 | [38] 0.957 | [40] 0.859 | [42] 0.94 | [43] 0.925 | [45] 0.953 | [47] 0.957 | [48] 0.927 | [49] 0.94 | locus YJL187C, strain SWE1, active compounds read low 0.965 | [50] 0.835 | [52] 0.943 | [53] 0.946 | [55] 0.936 | [56] 0.958 | [60] 0.964 | [64] 1.07 | [65] 0.927 | [66] 0.96 | [68] 0.913 | [69] 0.975 | [70] 0.938 | [72] 0.953 | [75] 0.954 | [76] 1.03 | [77] 0.949 | [78] 0.954 | [79] 0.927 | [81] 0.949 | [82] 0.928 | [84] 0.867 | [85] 0.948 | [86] 0.809 | [87] 0.958 | [90] 0.852 | [91] 0.944 | [92] 0.894
